In ChEMBL document CHEMBL4513146, “CO-ADD screening of Karazin Kharkiv National University (Ukraine) compounds”:
Potency and affinity values are given separately.

tested on: Staphylococcus aureus; conditions: Concentration 32 ug.mL-1;; ASSAY_TEST Inhibition of Bacterial Growth; detection method Absorption (OD600); MEDIA CAMHB; plate type 384well; NBS; CORNING #3640; time 18 hr

Compound | Inhibition [%]
Cc1cc2nn(CC(=O)Nc3cc(F)ccc3C)c(=O)n2c(Nc2ccc(F)cc2)n1 | 4.25
CCCN(C)c1nccn2c(=O)n(CC(=O)Nc3cccc(SC)c3)nc12 | 12.22
COc1ccc(-c2cc3c4nn(CC(=O)Nc5c(C)cc(C)cc5C)c(=O)n4ccn3n2)cc1 | 9.75
CC(C)Cn1c(=O)c2ccc(C(=O)NC3CCCCC3)cc2n2c(=O)n(CC#N)nc12 | 8.84
Cc1cc(NC(=O)Cn2c(=O)c3nnc(C(C)C)n3c3ccccc32)ccc1Br | 13.77
Cc1ccc(-c2ccc3nn(CC(=O)NCc4ccc(Cl)cc4)c(=O)n3n2)cc1C | -0.74
O=C(Cn1nc2c(Sc3ccccc3)nccn2c1=O)Nc1cc(F)ccc1F | 0.01
Cc1ccc(-c2cc3c4nn(CC(=O)Nc5cc(F)ccc5C)c(=O)n4ccn3n2)cc1C | 8.9
CCc1nnc2c(SCC(=O)Nc3cc(Cl)ccc3C)nc3ccccc3n12 | 13.83
O=C(CSc1nnc2c(=O)n(-c3ccccc3)ccn12)Nc1cccc(Cl)c1 | 1.05
CSc1cccc(NC(=O)Cn2nc3c(Sc4cccc(F)c4)nccn3c2=O)c1 | 2.75
CN(C(=O)Cn1nc2n(Cc3cccs3)c(=O)c3sccc3n2c1=O)c1ccccc1 | -14.76
CC(C)c1nnc2c(=O)n(CC(=O)Nc3cccc(Br)c3)c3ccccc3n12 | 13.16
COC(=O)c1sccc1NC(=O)Cn1nc2c(Oc3ccccc3)nc3ccccc3n2c1=O | 9.09
COc1ccc(NC(=O)Cn2nc3ccc(SCc4ccc(Cl)cc4)nn3c2=O)cc1OC | 0.34
